# Laboratory results as given in PubChem BioAssay (NCI).
# Compounds without any hit were thinned out: in the full panel of roughly 79,000, 15% have a hit. Unmarked numbers belong to inactive results. Active and inactive are the calls of the source. No stated cut-off is given here; in the data, active means growth inhibition above about 70%; inactive means the rest.
# Experiments:
# [1] = NCI Yeast Anticancer Drug Screen. Data for the rad50 strain (AID 155);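 further: 0% = growth of vehicle-only cultures of the same strain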; conditions: S. cerevisiae rad50 strain growth inhibition, stronger effect = higher value
# Procedure, shortened: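 Vehicle-treated cultures provide the reference for the growth inhibition reported for compound-exposed, repair-deficient yeast.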
# [2] = NCI Yeast Anticancer Drug Screen. Data for the mec2-1 strain (AID 157); conditions: S. cerevisiae mec2-1 strain, stronger effect = higher value
# Procedure, shortened: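 Mutant yeast (mec2-1) grown with compound; growth inhibition relative to vehicle control reported.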
# [3] = NCI Yeast Anticancer Drug Screen. Data for the sgs1 mgt1 strain (AID 161);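 further: 0% = growth of cultures given vehicle only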; conditions: S. cerevisiae sgs1 mgt1 strain, stronger effect = higher value
# Procedure, shortened: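 Yeast cells carrying a defined DNA-repair defect were exposed to test compounds. Growth inhibition was measured relative to vehicle-treated controls.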
# [4] = NCI Yeast Anticancer Drug Screen. Data for the cln2 rad14 strain (AID 165);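 further: 0% = growth equal to vehicle treated cultures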; conditions: S. cerevisiae cln2 rad14 strain, stronger effect = higher value
# Procedure, shortened: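 Readout is yeast growth inhibition versus vehicle-treated controls, using a strain with cln2 and rad14 alterations exposed to compound.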
# [5] = NCI Yeast Anticancer Drug Screen. Data for the bub3 strain (AID 167); conditions: S. cerevisiae bub3 mutant strain, stronger effect = higher value
# Procedure, shortened: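 Mutant yeast screening strain plus compound; vehicle-treated cultures serve as the 0% inhibition reference.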
# [6] = NCI Yeast Anticancer Drug Screen. Data for the mlh1 rad18 strain (AID 175); conditions: S. cerevisiae mlh1 rad18 strain growth inhibition, stronger effect = higher value
# Procedure, shortened: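 Genetically defined yeast (DNA repair-deficient) exposed to compounds; growth inhibition determined relative to vehicle.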
# [7] = at 5.0 µM (retest, dose inferred, filed as 0.5)
# [8] = at 50.0 µM (retest, dose inferred, filed as 5.0)
SMILES,"growth inhibition [1, 7]","growth inhibition [1, 8]",growth inhibition ([1]; at 50.0 µM),"growth inhibition [2, 7]","growth inhibition [2, 8]",growth inhibition ([2]; at 50.0 µM),"growth inhibition [3, 7]","growth inhibition [3, 8]",growth inhibition ([3]; at 50.0 µM),"growth inhibition [4, 7]","growth inhibition [4, 8]",growth inhibition ([4]; at 50.0 µM),"growth inhibition [5, 7]","growth inhibition [5, 8]",growth inhibition ([5]; at 50.0 µM),"growth inhibition [6, 7]","growth inhibition [6, 8]",growth inhibition ([6]; at 50.0 µM)
O=C(CC1CCCC(CC(=O)c2ccccc2)N1CCc1ccccc1)c1ccccc1 (configuration not stated),39%,97% (active),89.7% (active),23%,99% (active),90.6% (active),41%,98% (active),92.8% (active),27%,97% (active),91.8% (active),41%,98% (active),89.7% (active),34%,98% (active),89.2% (active)
[Cu+2].c1ccc2n[nH]nc2c1,99% (active),99% (active),98.8% (active),99% (active),99% (active),99.3% (active),98% (active),99% (active),98.5% (active),70% (active),99% (active),98.3% (active),96% (active),99% (active),98.6% (active),99% (active),99% (active),98.7% (active)
CCCCCCCCCCCCOc1c(Cl)cc(Cl)c(Cl)c1Cc1c(O)c(Cl)cc(Cl)c1Cl,1%,86% (active),97.5% (active),0%,92% (active),98.5% (active),2%,72% (active),98.3% (active),-2%,87% (active),97.2% (active),0%,89% (active),96.4% (active),2%,87% (active),97.7% (active)
CC(=O)CC1(O)C(=O)Nc2ccc(Br)cc21 (configuration not stated),1%,-2%,39%,0%,-3%,6.3%,-2%,1%,10.8%,-3%,8%,60.1%,6%,2%,0.8%,-5%,-8%,5.25%
O=C(O)c1ccc(C(O)(c2ccccc2)c2ccccc2)cc1,-9%,65%,63.4%,11%,95% (active),86% (active),-9%,90% (active),98% (active),-1%,90% (active),82.3% (active),-3%,97% (active),77.7% (active),3%,93% (active),96.4% (active)
CCC(CO)Nc1nc2ccc(Br)cc2c2ccccc12 (configuration not stated),15%,82% (active),76% (active),4%,59%,49.5%,5%,95% (active),86% (active),0%,56%,66%,2%,84% (active),63.6%,8%,96% (active),93.9% (active)
O=C(Nc1ccc(Br)cc1)c1c(-c2ccccc2)c2ccc(O)cc2oc1=O,0%,96% (active),96.3% (active),-9%,97% (active),95.5% (active),-5%,93% (active),98.6% (active),-7%,95% (active),94% (active),-10%,96% (active),97.2% (active),-3%,96% (active),98.4% (active)
Brc1cccc[n+]1Cc1cc2ccccc2c2ccccc12,0%,91% (active),97.2% (active),32%,74% (active),97.5% (active),0%,88% (active),98.6% (active),-5%,70% (active),94.5% (active),-12%,91% (active),97.5% (active),1%,88% (active),97.9% (active)
Cc1cc([N+](=O)[O-])ccc1NC(=O)N(C)CCOC(=O)Nc1ccccc1,48%,90% (active),84% (active),43%,95% (active),89.2% (active),42%,96% (active),89.5% (active),32%,97% (active),86.4% (active),44%,97% (active),89.3% (active),64%,96% (active),87.8% (active)
CN(Nc1ccc(Cl)cc1)c1ccc(Cl)cc1,1%,95% (active),73.2% (active),12%,98% (active),64%,0%,97% (active),79.2% (active),5%,95% (active),53.1%,9%,97% (active),77% (active),-9%,96% (active),75.3% (active)
Nc1ccccc1Sc1ccc(F)cc1[N+](=O)[O-],-6%,85% (active),71% (active),-19%,26%,89.8% (active),2%,76% (active),89.1% (active),-6%,59%,72.3% (active),-3%,85% (active),88.8% (active),-4%,93% (active),88.5% (active)
CCCCCCCCCCCCNC(=O)OCC(C)O (configuration not stated) (tested in a mixture with another compound),95% (active),97% (active),98.2% (active),76% (active),93% (active),96.6% (active),96% (active),98% (active),98.9% (active),81% (active),88% (active),97.9% (active),84% (active),74% (active),99.4% (active),93% (active),91% (active),98.5% (active)
CC(C)=CCC/C(C)=C/CC/C(C)=C/CC/C=C(\C)CC/C=C(\C)CCC[N+](C)(C)[O-],14%,90% (active),98.9% (active),17%,91% (active),99.4% (active),46%,94% (active),99.2% (active),5%,59%,98.4% (active),16%,95% (active),98.8% (active),13%,73% (active),99.1% (active)
ClC1CC[N-]CC1.ClC1CC[N-]CC1.[Cl][Pt+2]([Cl])([Cl])[Cl],50%,96% (active),89.5% (active),42%,98% (active),90.9% (active),58%,98% (active),90.2% (active),36%,98% (active),87.4% (active),64%,98% (active),93% (active),35%,96% (active),91.7% (active)
CC(C)(Br)C(=O)c1ccc([N+](=O)[O-])o1,49%,99% (active),90.6% (active),62%,100% (active),93.5% (active),85% (active),100% (active),89.4% (active),51%,99% (active),84.2% (active),42%,99% (active),91.8% (active),91% (active),99% (active),91% (active)
N=C(N)c1ccc(Oc2ccc(Oc3ccc(C(=N)N)cc3)cc2)cc1,43%,69%,70.8% (active),39%,68%,83.8% (active),59%,89% (active),81.2% (active),50%,80% (active),64.6%,53%,79% (active),65.7%,57%,90% (active),81.5% (active)
COc1ccc2c(c1)OC(OC)(c1ccccc1)C(O)(OC)C2=O (configuration not stated),1%,21%,40.7%,-7%,22%,31.8%,3%,35%,59%,-9%,15%,7.25%,-1%,17%,20.4%,-4%,33%,44.4%
Cc1cc(SCC(=O)c2ccc(Br)cc2)cc(C)[o+]1,-14%,80% (active),94.5% (active),4%,95% (active),95% (active),20%,81% (active),91.5% (active),-42%,75% (active),90% (active),-5%,95% (active),93.1% (active),-8%,92% (active),95.1% (active)
CC(=O)Nc1ccc(-c2csc(Nc3ccnc4cc(Cl)ccc34)n2)cc1,12%,40%,69.8%,-4%,46%,51.4%,9%,69%,72.8% (active),0%,4%,41%,-2%,40%,33.3%,3%,27%,82.9% (active)
